Source: PMC13494018
Values without a mark were called inactive. How the calls were made is not given here.

Target: CD276, Q5ZPR3
Sequence (Q5ZPR3 whole entry): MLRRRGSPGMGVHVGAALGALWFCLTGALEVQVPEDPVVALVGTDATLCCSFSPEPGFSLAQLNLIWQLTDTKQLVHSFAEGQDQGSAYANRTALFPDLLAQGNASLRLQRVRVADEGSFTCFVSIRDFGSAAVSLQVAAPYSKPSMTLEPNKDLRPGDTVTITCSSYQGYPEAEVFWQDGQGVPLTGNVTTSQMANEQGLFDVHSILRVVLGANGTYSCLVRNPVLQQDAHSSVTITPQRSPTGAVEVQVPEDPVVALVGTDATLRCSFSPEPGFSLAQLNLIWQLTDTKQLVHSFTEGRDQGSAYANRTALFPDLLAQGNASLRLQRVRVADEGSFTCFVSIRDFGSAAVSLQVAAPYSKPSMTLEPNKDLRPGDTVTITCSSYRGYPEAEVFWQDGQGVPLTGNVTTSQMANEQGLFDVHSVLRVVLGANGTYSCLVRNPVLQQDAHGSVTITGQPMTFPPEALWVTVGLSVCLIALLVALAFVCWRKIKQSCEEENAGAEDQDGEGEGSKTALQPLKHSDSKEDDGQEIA

Row | Binder | binding in a display sort
1 | design_486_d4f32670-1303-4d79-8413-1b14cb3eff50_2076_dldesign_0_cycle1_af2pred (protein) AALVGEAMVLLAEVAAAGPPEVRAKASAAIAALAAGDLETALKLAKEAAELLKKAGKEYEPAAKKAEEAAKLLKEAAAAAA | not found
2 | design_487_778f5c6d-c470-43b8-8f82-464af6177e08_816_dldesign_0_cycle1_af2pred (protein) GSMEELAKLRAEAEEKLAAAQAVVERPAETVTLEELNAALAQAVEAARLFQEVGDRELLAEAFRVAATLAARAVEVAA | not found
3 | design_487_778f5c6d-c470-43b8-8f82-464af6177e08_560_dldesign_0_cycle1_af2pred (protein) GAAKLAQGALNMAKAQLAYLEKALAAGAADPANAAAYKAKAKEALEQLKTFATAATLVDPAAAPEGDAILKEAEAKYKALSAAIAAA | not found
4 | design_487_778f5c6d-c470-43b8-8f82-464af6177e08_1347_dldesign_0_cycle1_af2pred (protein) AAEAETQAALAQLQATMHELMRIAAQALALGDAELAQEALEAVVKGQEGLADPSIVKATAEEVSAARERLRARVEALRAA | not found
5 | design_487_778f5c6d-c470-43b8-8f82-464af6177e08_920_dldesign_0_cycle1_af2pred (protein) ESVREAARKVKELAEALAAQAKAAGDEEAAKLAEEAAKLAEEAEKKAEEDPEEAKRLIVEALRLLNRAFALLVAAS | not found
6 | design_487_778f5c6d-c470-43b8-8f82-464af6177e08_501_dldesign_0_cycle1_af2pred (protein) MDRAVEIAVASLKHAVKQAIAAAEKIDPELAKKVEEEGKKKIEEAAASDSATAVEIAIEALKKLSELSKKARA | not found
7 | design_487_778f5c6d-c470-43b8-8f82-464af6177e08_1099_dldesign_0_cycle1_af2pred (protein) AAEEVAKKFAKAVLRIALKQIDENAADPELVKKIADNAVKLLNSLSDGAAVAKAEAEKIKAHAEATIAKAKAAKA | not found
8 | design_487_778f5c6d-c470-43b8-8f82-464af6177e08_452_dldesign_0_cycle1_af2pred (protein) EEERIQRIAEQVEELIKTAEEALATGTAAGKQAAKQLALAAATVLSSVDPELGAKVKEVAKTGTAEEAIKAAKEALEEIKKK | not found
9 | design_487_778f5c6d-c470-43b8-8f82-464af6177e08_421_dldesign_0_cycle1_af2pred (protein) SDAKLAVEAARSAAIAAIELAKQGAWQGAELARQNMKKAAEKALKLGAADPSVKEEVEKEVNAIVKETDAALAAEKAAR | not found
10 | design_487_778f5c6d-c470-43b8-8f82-464af6177e08_620_dldesign_0_cycle1_af2pred (protein) GAKSKALQKLFQQANELHKLAIAAKKPEAKKIYNEAAGTALDFAEKAQAGGDEEAEKLAKEAEKIAKEAKEKALAIE | not found
11 | design_487_778f5c6d-c470-43b8-8f82-464af6177e08_1129_dldesign_0_cycle1_af2pred (protein) AEELRERMKKSADGAIEVINDLTAYGIAHPEHAALARAALTGLGTNMIAAAAANPVSKELAEKLAAALTAATAAIDAA | not found
12 | design_487_778f5c6d-c470-43b8-8f82-464af6177e08_1035_dldesign_0_cycle1_af2pred (protein) VEEIVERVNAALARATRAALAGGPEAAARTAELMRRAAEAVRLAREDPEAGKKIADEVEAEVDALLAAVA | not found
13 | design_486_d4f32670-1303-4d79-8413-1b14cb3eff50_2179_dldesign_0_cycle1_af2pred (protein) AQEANDLLAETLETLREGQAAAKELGDEEARLKLVELANKSMTLASQAVAAGGDQELLDKAKEYHAELKKLAKEVKEKA | not found
14 | design_487_778f5c6d-c470-43b8-8f82-464af6177e08_1130_dldesign_0_cycle1_af2pred (protein) MTTEETARQQRENVEQVGRVAGLPEQAAELARAMEERAIREGLSNEEIIAEASRLSAQINRQALAAAQAA | not found
15 | design_486_d4f32670-1303-4d79-8413-1b14cb3eff50_1718_dldesign_0_cycle1_af2pred (protein) MSAGEIALANTRAVAKQLIAAGKELGTEEEARKKAEEAIAKVEELAKKGPAGAAEAMKITVEMMKELDKVSKAVEEAE | not found
16 | design_487_778f5c6d-c470-43b8-8f82-464af6177e08_420_dldesign_0_cycle1_af2pred (protein) AEEKIKEANRLFQEGARKMVQGLQLAAQGKKEEAEKELTEAIELFTKASKLAKEAGDERLAESAEKAAKEAKAQLAAVKAA | not found
17 | design_487_778f5c6d-c470-43b8-8f82-464af6177e08_1117_dldesign_0_cycle1_af2pred (protein) MNVEEAKAQIEALMNRARGYFMRGAALAGTPEGAALNAKGAALLAEAEALAKEAGPEAQKVFAELKAKMDAAVNAVAN | not found
18 | design_487_778f5c6d-c470-43b8-8f82-464af6177e08_718_dldesign_0_cycle1_af2pred (protein) MKKEEAIRALAAAAARAAKLAVDPRTAAVANKALEVVVSAMEEVEASEDEEEAVEIAEKALAEADKLLAEAAKAA | not found
19 | design_486_d4f32670-1303-4d79-8413-1b14cb3eff50_2004_dldesign_0_cycle1_af2pred (protein) KKAEILAAGNALVVELLAEAEKAAKAAKAAGDPEAANQALVEAAKGAAKIHALMVKGAPVEELKKEAEAAKKKIKALAE | not found
20 | design_487_778f5c6d-c470-43b8-8f82-464af6177e08_310_dldesign_0_cycle1_af2pred (protein) AAVLSPEQAGGTFRALATSIRLAAEAGDLDSAEALAAAGLQLAENQPAVAPLVNKAKEEAAKLTPKEAALKLADAFEQAGDALLA | not found

Row | Binder | binding in a display sort
21 | design_486_d4f32670-1303-4d79-8413-1b14cb3eff50_1967_dldesign_0_cycle1_af2pred (protein) DAEVEKLQAQIRTAGLILMASSSPEKAEEALKRTKEAVELAKKNPEEGLKLAEEIAEEAKKVGTPEQAAVIDSVFK | not found
22 | design_487_778f5c6d-c470-43b8-8f82-464af6177e08_1075_dldesign_0_cycle1_af2pred (protein) AAAEEAKKLVKEAKALLKAAEATGNLALAQAALEKALEAIALGAEVNKERPLPVAVEAVRLAGRAYALVRQLTA | not found
23 | design_486_d4f32670-1303-4d79-8413-1b14cb3eff50_2359_dldesign_0_cycle1_af2pred (protein) DAAKEFAENYEKAAEYVSQIYAKDPAAGEEMQKVLTAKTAEASKLAIAGDLAGAAKVMKEALEIAKKKLEEL | not found
24 | design_487_778f5c6d-c470-43b8-8f82-464af6177e08_1381_dldesign_0_cycle1_af2pred (protein) MVEKAIEMVEKATKEAAARAPAKAEEIKKLGEKFKKEVEYLGKLNPESGLVMARGAVGALKDIADKEAKA | not found
25 | design_487_778f5c6d-c470-43b8-8f82-464af6177e08_613_dldesign_0_cycle1_af2pred (protein) EEAEKERARAIIEKASAKLDALAAEAEERDPALGAQARALRDSLAATAQTYIETGSPTGRAGLNSLAAFLA | not found
26 | design_487_778f5c6d-c470-43b8-8f82-464af6177e08_1159_dldesign_0_cycle1_af2pred (protein) DTAAALAAAAAAAAALAKADPALAPAALAITQANLAAILDLAEETKAANPEVPAAVGETFNTAITTASTAYATALKLAQ | not found
27 | design_487_778f5c6d-c470-43b8-8f82-464af6177e08_509_dldesign_0_cycle1_af2pred (protein) GEAFSKEALEKGKEAAKKAEESTDPEAKTLYIKAASNYYGAAALALSPESAPLAKERAAKGDEYRAKADAL | not found
28 | design_487_778f5c6d-c470-43b8-8f82-464af6177e08_1348_dldesign_0_cycle1_af2pred (protein) AEKKREEAKKLVEEAKKLAEKGDFEKAVEKLREAVALDPSVIGEALEAVKVIAEKNPAAAPAASLAIIRAAQEA | not found
29 | design_486_d4f32670-1303-4d79-8413-1b14cb3eff50_1885_dldesign_0_cycle1_af2pred (protein) MEEAGEIVERAEEVYKRAKEAAEENAKRNPEKKEEIKKLYEEAVALIQKSLALASQGALEGNQELLKEAKKKLEEAEKVAKEIEKL | not found
30 | design_487_778f5c6d-c470-43b8-8f82-464af6177e08_978_dldesign_0_cycle1_af2pred (protein) KSPTEQVAEYAAKVRAKAPKGEEIARLLFSYNAAYQADPAKGKEKEKELKALAKENPEAKEYVEAAVAAVKA | not found
31 | design_487_778f5c6d-c470-43b8-8f82-464af6177e08_1105_dldesign_0_cycle1_af2pred (protein) AAQLALARATLIAAADSLERLAAQAGPAYAPVAAEAAALRAAAEAGTLTADEANAALGRLLDQMEAISAEIR | not found
32 | design_486_d4f32670-1303-4d79-8413-1b14cb3eff50_2148_dldesign_0_cycle1_af2pred (protein) GSAAYEFAKEAIERALKAAEELKKLDPEEGKKLIEKVEKLKKELEANKDNAQKAARIAIEALQIEQEAQQKIAALKAA | not found
33 | design_487_778f5c6d-c470-43b8-8f82-464af6177e08_1277_dldesign_0_cycle1_af2pred (protein) EKEEAKKKAEELLKEIKKLAKEAAASDAETANKYLAKAVETAKELYELAKKIGEEGKELAKEANAALAAAAKAAMDKVQ | not found
34 | design_487_778f5c6d-c470-43b8-8f82-464af6177e08_1334_dldesign_0_cycle1_af2pred (protein) AGGYAVLAQNTLARARALAAQGPAALPEIEAQARILQQVAEAAAQAGDAEGAATAAANAEQARALAEEARRA | not found
35 | design_487_778f5c6d-c470-43b8-8f82-464af6177e08_256_dldesign_0_cycle1_af2pred (protein) GEALEKAKEYEKEANEAAAKGKATTPAEGALYFLKAAALYAKAAEEYKKAGDEKNAKEAEAKAKEATANMIALSKQAIAA | not found
36 | design_487_778f5c6d-c470-43b8-8f82-464af6177e08_100_dldesign_0_cycle1_af2pred (protein) MDKEQVYETAAKMLEEGAELVKAGEETKPAGLAKAKAAALLVLGVDPEVGEKVLKLVEEAEKADQEKAAKLIEEAAKLVKE | not found
37 | design_487_778f5c6d-c470-43b8-8f82-464af6177e08_901_dldesign_0_cycle1_af2pred (protein) DELEKKIKEELEKAKEYLKKGKELFEAGKYKEAAAEFEKAIEYASKAMELAAEAGPKYNKYGVEASKVANEAYKLRQQALAK | not found
38 | design_487_778f5c6d-c470-43b8-8f82-464af6177e08_89_dldesign_0_cycle1_af2pred (protein) SEAEKEAEKAEKLVEELRANPKVPLEKAKELAKAIQELAKLDPEKGAEMASKAVAVILEKGKEIPGETINAILTGVSKAHAIINA | not found
39 | design_487_778f5c6d-c470-43b8-8f82-464af6177e08_749_dldesign_0_cycle1_af2pred (protein) GAEEALLAEARALLARAQGLLIEAAKQLKTDPAAAIKLAEEAKKLAEKAKELAKKLGRRGPGLQAMADAVIDSAKALKAQAEAAL | not found
